This is a sample that favours compounds with a hit; in the whole collection about 1.4% have one here.
Wee1 stabilizer – Wee1 degradation inhibitors, primary screen, cell-based, HeLa, Wee1K328M-luciferase, luminescence | Wee1-like protein kinase (Homo sapiens), P30291 | HeLa Luc-Wee1K328M stability; 100% = proteasome inhibitor MG132 effect | reporter increase, % at 5 µM | 220,000 compounds, 1.2% hits | AID 1321, 2008;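 active = activation above the mean of all tested compounds plus 3 SD, set per screening run, cut at about 8.8% in these data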;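 also: cells exposed to compound for 20 h before luminescence read; 0% = DMSO alone and 100% = MG132 at 30 µM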
Bim-Bcl-W – inhibitors of Bim binding to Bcl-W, primary screen, biochemical, multiplexed, bead-based flow cytometry | Bcl-2-like protein 2 (Homo sapiens), Q92843 | Bim peptide-Bcl-W binding | inhibition, % at 10 µM | 190,000 compounds, 0.02% hits;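 also: 0% = bound tracer without compound and 100% = peptide blocker; higher means less fluorescent Bim peptide bound to Bcl-W beads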
Target sequence (Q92843 whole entry, looked up): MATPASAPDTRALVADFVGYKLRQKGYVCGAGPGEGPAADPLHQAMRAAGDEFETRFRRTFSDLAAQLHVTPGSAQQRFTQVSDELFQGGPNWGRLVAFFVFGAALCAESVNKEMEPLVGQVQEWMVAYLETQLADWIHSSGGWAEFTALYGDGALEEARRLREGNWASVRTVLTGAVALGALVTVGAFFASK
Bim-Bcl-XL – inhibitors of Bim-Bcl-XL binding, primary screen, biochemical, multiplexed, bead flow cytometry, human Bcl-XL. inhibition, % at 10 µM. 190,000 compounds, 0.04% hits. Bim peptide-Bcl-XL binding, fluorescence
Target sequence (Q07817 whole entry, looked up): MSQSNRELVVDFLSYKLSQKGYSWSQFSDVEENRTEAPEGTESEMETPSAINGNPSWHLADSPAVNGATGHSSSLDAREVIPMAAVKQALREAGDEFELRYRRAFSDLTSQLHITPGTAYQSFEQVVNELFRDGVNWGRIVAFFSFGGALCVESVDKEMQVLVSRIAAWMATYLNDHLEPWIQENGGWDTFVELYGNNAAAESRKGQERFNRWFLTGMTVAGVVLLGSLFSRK
Bcl-B Bim block – inhibitors of Bim-Bcl-B binding, primary screen, biochemical, multiplexed, human Bcl-2 family; bead-based flow cytometry, Bim peptide-Bcl-B binding; 190,000 compounds, 0.073% hits; AID 951, 2007; inhibition, % at 10 µM; Bcl-2-like protein 10 (Homo sapiens), Q9HD36;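 also: 0% = tracer peptide without compound and 100% = reference inhibitor peptide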
Target sequence (Q9HD36 whole entry, looked up): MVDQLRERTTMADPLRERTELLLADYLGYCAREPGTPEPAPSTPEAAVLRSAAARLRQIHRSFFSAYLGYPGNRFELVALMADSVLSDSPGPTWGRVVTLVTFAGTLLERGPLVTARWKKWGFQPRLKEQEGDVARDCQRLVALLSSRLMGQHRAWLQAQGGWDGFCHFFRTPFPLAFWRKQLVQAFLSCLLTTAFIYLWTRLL
Bim-Bcl-2 – inhibitors of Bim-Bcl-2 binding, primary screen, biochemical, multiplexed, human Bcl-2 family. Apoptosis regulator Bcl-2 (Homo sapiens), P10415. Bead-based flow cytometry, Bim peptide-Bcl-2 binding. inhibition, % at 10 µM. 190,000 compounds, 0.06% hits; in the data active = inhibition above about 40%;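 also: 0% = no compound wells with probe peptide and 100% = reference peptide inhibitor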
Bfl-1 Bim block – inhibitors of Bim binding to Bfl-1, primary screen, biochemical, multiplexed, bead-based flow cytometry. Bcl-2-related protein A1 (Homo sapiens), Q16548. Bim-Bfl-1 binding inhibition. inhibition, % at 10 µM. 190,000 compounds, 0.12% hits;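 also: 0% = wells without compound plus tracer and 100% = blocker peptide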
Wee1 stab conf – Wee1 degradation inhibitors, confirmation, cell-based, HeLa, Wee1K328M-luciferase, luminescence, triplicate | HeLa Luc-Wee1K328M degradation; vehicle 0%, proteasome-blocked wells 100% | AID 1410, 2008 | activation, % at 5 µM | shares compounds with Wee1 stabilizer | 1,100 compounds, 4% hits; in the data active = activation above about 8.9%
* marks the source's active call; other numbers are inactive results; . = no result shown. Rule as the data show it, unless noted: active = inhibition above about 40%.

SMILES	Wee1 stabilizer	Bim-Bcl-W	Bim-Bcl-XL	Bcl-B Bim block	Bim-Bcl-2	Bfl-1 Bim block	Wee1 stab conf
CC(=O)Nc1cccc(/C(C)=N/NC(=O)c2cccc(S(=O)(=O)N3CCOCC3)c2)c1	13.6*	5.0	-1.0	0.0	-3.0	-1.0	-1.3
c1ccc(C(c2ccccc2)N2CCN(c3nc4ccccc4n4cnnc34)CC2)cc1	11.1*	0.0	-1.0	0.0	-1.0	0.0	1.1
O=C(COc1ccccc1[N+](=O)[O-])NNC(=O)Nc1cccc2ccccc12	16.0*	-5.0	0.0	0.0	0.0	1.0	2.2
CCN1CCCC1CNCc1ccc(OCc2ccc(Cl)nc2)c(OC)c1 (stereo not drawn)	14.6*	.	.	.	.	.	4.2
Cc1ccc(CNC(=O)CCC2CCCN(Cc3cc4ccccc4o3)C2)o1 (stereo not drawn)	4.8	.	.	.	.	.	.
CCN(CC)CCOC(=O)C1(c2ccccc2)CCOCC1	13.9*	2.0	0.0	-1.0	0.0	4.0	0.4
O=C(CC1C(=O)NCCN1Cc1c(F)cccc1Cl)NCCC1=CCCCC1 (stereo not drawn)	0.0	-3.0	-7.0	-4.0	-7.0	-14.0	.
Cc1cccc(C)c1NC(=O)NCCCN1CCN(c2ccccc2)CC1	11.5*	-2.0	0.0	-1.0	0.0	0.0	-1.8
COc1ccc(CN(C(=O)/C=C/c2ccco2)C2CCS(=O)(=O)C2)cc1 (stereo not drawn)	-3.5	.	.	.	.	.	.
COc1ccc(CN(Cc2cccn2C)S(=O)(=O)c2ccc(F)cc2)cc1	10.9*	.	.	.	.	.	-1.0
O=C(COC(=O)c1ccc(Cl)nc1)Nc1ccccc1OC(F)F	5.6	-1.0	-1.0	2.0	2.0	1.0	.
CC(=O)NS(=O)(=O)c1ccc(NC(=O)CSc2ccc(Cl)cc2)cc1	12.8*	3.0	0.0	-2.0	-1.0	-5.0	1.4
Cn1c(O)c(C2=c3ccccc3=NC2=O)sc1=Nc1ccc(Cl)cc1	12.9*	-6.0	-6.0	-10.0	-2.0	-2.0	3.4
O=C(NC1CCCCC1)NC1CC2CCC(C1)N2C(=O)NC1CCCCC1 (stereo not drawn)	15.4*	0.0	3.0	0.0	-5.0	-4.0	-0.8
Cc1ccc(C(C)C)c(OCc2nn(CC(=O)c3ccc(OC(F)F)cc3)c3[n+]2CCCCC3)c1	18.0*	0.0	2.0	2.0	6.0	7.0	-1.8
COc1ccc(-c2coc3cc(OC)cc(O)c3c2=O)cc1	2.2	0.0	-2.0	-2.0	-2.0	-2.0	.
CCCCCCC(=O)Nc1ccc(Br)cn1	1.8	.	.	.	.	.	.
CCN1CCN(CCNC(=O)c2ccc(/C=C3\Sc4ccccc4N(Cc4ccccc4F)C3=O)cc2)CC1	-3.1	-3.0	-3.0	-9.0	-3.0	-5.0	.
O=c1[nH]c2c(c(=O)[nH]1)CCC2	-0.3	-1.0	-1.0	-6.0	-2.0	-6.0	.
CCc1ccc(Nc2nnc(SCC(=O)NCCN3C(=O)CSC3=O)s2)cc1	1.4	0.0	-6.0	-3.0	-4.0	-9.0	.
COc1ccc(/C=C(/C#N)C(=O)NC2CCCCC2)cc1Br	-2.2	0.0	0.0	-7.0	-4.0	-9.0	.
CNC(=O)COc1ncnc2scc(-c3ccc(F)cc3)c12	11.7*	-1.0	0.0	-1.0	-2.0	-1.0	1.5
COc1cc2c(cc1OC)C(C(=O)N1CCCCC1)C(c1ccccc1F)N(C)C2=O (stereo not drawn)	-1.1	0.0	-21.0	-1.0	0.0	-2.0	.
CC1=CC(c2ccccc2)n2nnnc2N1 (stereo not drawn)	11.6*	.	.	.	.	.	3.8
Cn1c(SCCCC(=O)c2ccc(Br)cc2)nnc1-c1ccncc1	0.2	-3.0	-8.0	-7.0	-8.0	-19.0	.
SMILES	Wee1 stabilizer	Bim-Bcl-W	Bim-Bcl-XL	Bcl-B Bim block	Bim-Bcl-2	Bfl-1 Bim block	Wee1 stab conf
CN(Cc1nc(-c2cnccn2)no1)CC(O)c1ccccc1 (stereo not drawn)	12.4*	-5.0	-6.0	-4.0	-7.0	-5.0	2.8
COc1ccc(-c2noc(COc3ccc4c(c3)OCO4)n2)cc1	-2.3	-1.0	-1.0	0.0	-1.0	0.0	.
FC(F)(F)c1ccc2c(c1)[nH]c(=S)n2C1CC1	-2.4	0.0	-4.0	-29.0	-3.0	9.0	.
Cc1cccc2c(CC(=O)Nc3ccccc3)noc12	13.4*	-2.0	-2.0	0.0	-3.0	-2.0	4.6
COCC(=O)Nc1c(C(=O)Nc2ccc3c(c2)OCCO3)oc2ccccc12	11.8*	-2.0	-1.0	-5.0	-4.0	-3.0	7.5
CCN(CC)c1ccc(/C=C2\SC(=O)N(C(C)C)C2=O)o1	-3.0	.	.	.	.	.	.
Cc1ccc(O)c(C(CC(=O)NCc2ccco2)c2ccccc2)c1 (stereo not drawn)	11.3*	0.0	-2.0	-2.0	-7.0	-8.0	1.7
Cc1csc(SCC(=O)Nc2cccc(S(=O)(=O)N3CCCC3)c2)n1	-1.7	-2.0	-6.0	-10.0	-10.0	-19.0	.
CCOC(=O)c1ccc(NC(=S)Nc2cccc(N)n2)cc1	17.9*	.	.	.	.	.	0.9
Cc1ccc2c(COC(=O)c3n[nH]c4ccccc34)cc(=O)oc2c1	13.9*	1.0	2.0	-3.0	-7.0	-5.0	-1.4
Brc1cc(Br)cc(CN2CCSCC2)c1	-1.3	.	.	.	.	.	.
COC(=O)c1ccccc1N=Nc1c(N)[nH][nH]c1=O	17.9*	.	.	.	.	.	1.0
COc1ccc(OCc2nc(N)nc(Nc3ccccc3OC)n2)cc1	17.6*	1.0	0.0	0.0	-5.0	-1.0	-0.3
O=C(/C=C/c1ccccc1)c1ccc(NC2=NCCCS2)cc1	-2.9	1.0	-4.0	-4.0	0.0	5.0	.
CCN(CC)CCCOC(=O)C1(c2ccccc2)CCCC1	0.6	0.0	-4.0	-8.0	-6.0	-7.0	.
CC(C)(C)c1ccc(OCc2ccc(C(=O)N3CCOCC3)o2)cc1	13.3*	-3.0	-1.0	-6.0	0.0	-7.0	1.2
O=C(C1CCCN1S(=O)(=O)c1cccc2nsnc12)N1CCCCCC1 (stereo not drawn)	-0.6	.	.	.	.	.	.
COc1ccc(/C=C/C(=O)Oc2ccc(/C=N\NC(=O)c3ccc(F)cc3)cc2)cc1	1.5	-5.0	-3.0	-12.0	-3.0	-3.0	.
O=C1c2ccccc2C(O)(c2ccccc2)N1c1ccncc1 (stereo not drawn)	-1.2	.	.	.	.	.	.
CCCCc1c(O)nc(SCC(=O)c2ccccc2)n(-c2ccccc2OC)c1=O	-1.9	.	.	.	.	.	.
